SARS PLP yeast = qHTS of Yeast-based Assay for SARS-CoV PLP; 0.19% of 330,000 active; Potency, µM (highest dose often 32.9 µM), without a hit: at the highest dose activity, positive = growth rescue, most hits filed as activators; AID 485353, 2010; S. cerevisiae expressing SARS-CoV PLpro, growth rescue; note: potency is the fitted concentration of half-maximal effect; 0% is about no effect; nearly all actives have a fitted effect of over 55% in size
LmPK inhibitor = qHTS Assay for Inhibitors of Leishmania Mexicana Pyruvate Kinase (LmPK) | Q27686 | purified LmPK, Kinase-Glo ATP luminescence, 1 h | Potency, µM (titrated, usually from 57.5 µM), for the others: at the highest dose activity change, negative = inhibition, actives largely listed as inhibitors | 0.37% of 290,000 active; active = well fitted curve in the direction sought with a large enough effect; inconclusive = small, poorly fitted or top-dose-only effect, or another doubt; inactive = no such curve, though single readings can be large; an effect the other way counts as inactive or inconclusive; note: potency is the fitted concentration of half-maximal effect; % is set by controls: 0 for no effect and ±100 for the full control effect
Target sequence (Q27686 whole entry, looked up): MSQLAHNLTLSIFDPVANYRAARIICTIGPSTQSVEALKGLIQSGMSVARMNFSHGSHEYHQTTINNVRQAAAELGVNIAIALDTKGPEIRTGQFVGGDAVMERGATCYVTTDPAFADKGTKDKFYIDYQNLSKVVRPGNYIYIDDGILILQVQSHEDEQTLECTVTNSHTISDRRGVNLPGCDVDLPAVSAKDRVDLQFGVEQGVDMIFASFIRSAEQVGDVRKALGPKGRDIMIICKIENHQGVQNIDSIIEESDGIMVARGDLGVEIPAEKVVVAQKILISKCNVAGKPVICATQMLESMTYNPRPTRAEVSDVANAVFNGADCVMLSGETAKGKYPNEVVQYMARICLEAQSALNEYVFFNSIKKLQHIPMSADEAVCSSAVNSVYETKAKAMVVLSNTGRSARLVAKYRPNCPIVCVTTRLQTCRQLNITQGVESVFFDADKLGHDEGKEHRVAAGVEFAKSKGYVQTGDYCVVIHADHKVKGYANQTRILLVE
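Pyruvate kinase activity monitored as ATP production (luciferase luminescence). Conditions: 0.1 nM enzyme, 0.5 mM PEP, 0.1 mM ADP, 1 h, RT; normalized against uninhibited and no-enzyme wells.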
Shiga inhibitor = A qHTS for Small Molecule Inhibitors of Shiga Toxin; AID 2315, 2010; inhibition, % at 38.7 µM; 9.2% of 290,000 active; Vero cells, Shiga toxin protein synthesis inhibition reporter; in the data active = inhibition mostly above about 28%, no sharp cut-off; inactive = mostly below about 43%; note: 0% is about no effect
NS1 inh = qHTS Assay for Inhibitors of Influenza NS1 Protein Function. Potency, µM (series often up to 46.1 µM), inactives show at the top dose activity, positive = more growth. 0.4% of 270,000 active. AID 2326, 2010; note: potency is the fitted concentration of half-maximal effect; actives are rising curves; nearly all actives have a fitted effect of over 50% in size
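Read-out: OD600 growth recovery of NS1-expressing budding yeast. Cells grown overnight at 30C in -URA glucose medium, washed, resuspended and diluted 1:100 in 2% galactose assay medium, pH 6.0. Same strain lacking NS1 served as positive control.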
Cycloheximide cs = Cycloheximide Counterscreen for Small Molecule Inhibitors of Shiga Toxin; 12% of 300,000 active; max response, %; cell reporter, cycloheximide protein synthesis inhibition counterscreen; in the data active = max response mostly above about 13%, no sharp cut-off; inactive = mostly below about 14%; note: read at 38.3 µM for the half of the compounds with a filed dose; 0% is about no effect
TbPYK inhibitor = qHTS of Trypanosoma Brucei Inhibitors. AID 624173, 2012. TbPYK enzyme, Kinase-Glo Plus ATP luminescence, 45 min. pyruvate kinase (Trypanosoma brucei), Q57TT1. Potency, µM (series often up to 76.8 µM), for inactives: top-dose activity, negative = inhibition, hits mostly inhibitors. 0.12% of 410,000 active; active = well fitted curve in the direction sought with a large enough effect; inconclusive = small, poorly fitted or top-dose-only effect, or another doubt; inactive = no such curve, though single readings can be large; an effect the other way counts as inactive or inconclusive; note: potency is the fitted concentration of half-maximal effect; % is set by controls: 0 for no effect and ±100 for the full control effect; nearly all actives have a fitted effect of over 50% in size
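Activity of T. brucei pyruvate kinase was followed by Kinase-Glo Plus luminescence after the enzyme reacted 45 min at room temperature with 130 uM ADP (final) and substrate. Test compounds were added before ADP at multiple concentrations.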
Numbers without * were called inactive; ? = inconclusive; . = no result shown. This excerpt belongs to a sample that is enriched for hits. Unless noted, calls come from the whole dose curve.

SMILES	SARS PLP yeast	LmPK inhibitor	Shiga inhibitor	NS1 inh	Cycloheximide cs	TbPYK inhibitor
COc1cccc(C2C(C#N)=C(N)OC(C(C)(C)C)=C2C#N)c1 (stereo not drawn)	-6.8%	0.7%	15.1	-12.8%	-3.7	-11.4%
COc1ccc(C(C[N+](=O)[O-])c2c(-c3ccccc3)cc3ccccn23)c(OC)c1 (stereo not drawn)	-22.6%	1.8%	71.3*	5.6%	54.9	2.2%
O=NN(CCF)C(=O)NC1CCS(=O)(=O)CC1	.	.	.	.	.	-3.4%
CCOC(=O)Cc1csc(NC(=O)CCCc2ccccc2)n1	-0.5%	-5.0%	9.1	-0.9%	6.6	1.8%
COc1ccc2[nH]c3c(=O)n4c(nc3c2c1)SCCC4	1.0%	1.5%	28.8	.	25.1*	-5.3%
COc1cc2c(cc1CC=C(C)C)C(=O)C[C@@H](c1ccc(O)cc1)O2	.	.	-1.5	.	-7.6	.
Cn1c(C(=O)Nc2ccc3c(c2)OCCO3)cc2sccc21	-9.2%	-25.0%	47.4*	-56.6%	35.6*	1.6%
COc1ccccc1NC(=O)CSc1nnc(CCNC(=O)c2ccc(C)cc2)n1C	0.6%	-1.5%	6.6	-8.1%	14.9*	4.6%
CCN(CC)C(=O)C1CCN(C(=O)c2oc3ccc(C)cc3c2C)CC1	-0.1%	-12.9%	16.1	-6.3%	17.1*	2.3%
CCOC(=O)c1c(N)sc(C(=O)OC)c1C	-2.4%	2.0%	39.6	-7.6%	17.0	-1.0%
Cc1nc(SCC(=O)c2cccs2)c2oc3ccccc3c2n1	2.0%	-1.2%	135.8*	1.5%	55.6*	-1.4%
C/C(=N\NC(=O)c1nn(C)cc1Br)c1cccc(NC(=O)C2CCCC2)c1	4.4%	-3.2%	101.7*	-7.9%	64.9*	-0.1%
Nc1nc2ccccc2n1/N=C/c1ccc(Br)cc1	-13.5%	0.8%	92.9*	-14.9%	42.6*	-1.1%
CCN1CCN(Cc2ccc(NC(=O)Nc3ccccc3OC)cc2)CC1	0.4%	-0.6%	10.4*	-7.0%	35.0*	1.8%
COc1ccc(CCc2nc(-c3ccc(-n4cccc4)cc3)no2)cc1	-0.2%	12.7%	-8.4	6.2%	-3.1	-3.6%
O=C(c1ccccc1)c1cc(F)c(N2CCOCC2)cc1Cl	-16.8%	-3.4%	23.4	-54.7%	15.3	3.4%
O=c1nccc(N/N=C/c2ccccc2O)[nH]1	0.7%	-14.1%	30.7	3.4%	26.9*	?
CCCSc1nsc(SCCC)c1C#N	8.5%	0.9%	46.4*	0.0%	21.5*	5.5%
Cc1cc(/C=N/n2cnnc2)c(C)n1-c1ccc(OCc2ccc(Cl)cc2)cc1	-30.2%	-0.1%	92.5*	-134.7%	51.6*	7.1%
CS(=O)(=O)Nc1ccc(C(=O)NCc2ccc3c(c2)OCO3)cc1	0.1%	-7.7%	-10.0	1.6%	-5.9	2.2%
O=[N+]([O-])c1cc(S(=O)(=O)N2CCCC2)ccc1OCc1ccccc1	-3.4%	-0.9%	17.2	-6.6%	28.3*	-20.8%
CCSc1nc(-c2ccc(OC)cc2)nc2c1Cc1c(CO)cnc(C)c1O2	.	.	.	.	.	-6.4%
COc1ccc(N2C(=O)C(CC(=O)Nc3ccc(F)cc3)N(CCC3=CCCCC3)C2=O)cc1 (stereo not drawn)	.	.	.	.	.	0.4%
COc1cc(C(=O)NCCN2C(=O)S/C(=C\c3ccc(F)cc3)C2=O)ccc1OCC(=O)N1CCOCC1	0.8%	2.1%	1.4	1.2%	-2.5	6.1%
N#Cc1cccnc1N1CCN(C(=O)c2cccs2)CC1	-0.8%	6.2%	-10.1	0.8%	8.1	0.1%
SMILES	SARS PLP yeast	LmPK inhibitor	Shiga inhibitor	NS1 inh	Cycloheximide cs	TbPYK inhibitor
COc1ccc(COc2ncnc3ccc(Br)cc23)cc1F	-1.7%	2.4%	24.1	-16.0%	19.1*	2.1%
O=C(CSc1nnc(-c2ccccc2)c(-c2ccccc2)n1)Nc1ccccc1Cl	.	.	.	.	.	1.0%
CC(C)C#Cc1cnc2c(c1)C(=O)N([C@H](C)CO)C[C@@H](C)[C@H](CN(C)C(=O)Nc1ccccc1F)O2	.	.	.	.	.	-12.6%
O=C(NN=Cc1ccc([N+](=O)[O-])cc1)c1ccncc1	.	.	.	.	.	36.3%
O=c1c2ccccc2c(=O)n2n1Cc1ccccc1C2	.	-0.9%	20.3	-54.0%	14.2*	-3.2%
Cn1cc(CCC(=O)N2CCCC(CCC(=O)NCc3ccccc3F)C2)cn1 (stereo not drawn)	0.2%	-15.3%	18.3	-4.2%	2.9	1.1%

Bioassay records from PubChem BioAssay.
